Screening results deposited in PubChem by The Scripps Research Institute Molecular Screening Center.
Most compounds without a hit are left out; they make up all but 2.3% or so of the library.
CHRM1 antagonist = human M1 muscarinic receptor antagonists, primary screen, CHO-K1 cells, Fluo-8 calcium fluorescence, 1536-well | Muscarinic acetylcholine receptor M1 (Homo sapiens), P11229 | CHO-K1 hM1, ACh EC80 antagonist | inhibition, % at 3 µM | hit rate 1.3% among 360,000 | AID 588852, 2011;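 active = percent inhibition above its own plate's cutoff, namely the mean of that plate's compound wells plus 3 SD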;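 also: peak over basal fluorescence ratio during 140 s after agonist addition; 0% = ACh EC80 plus DMSO and 100% = DMSO alone without agonist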
Target sequence (P11229 whole entry, looked up): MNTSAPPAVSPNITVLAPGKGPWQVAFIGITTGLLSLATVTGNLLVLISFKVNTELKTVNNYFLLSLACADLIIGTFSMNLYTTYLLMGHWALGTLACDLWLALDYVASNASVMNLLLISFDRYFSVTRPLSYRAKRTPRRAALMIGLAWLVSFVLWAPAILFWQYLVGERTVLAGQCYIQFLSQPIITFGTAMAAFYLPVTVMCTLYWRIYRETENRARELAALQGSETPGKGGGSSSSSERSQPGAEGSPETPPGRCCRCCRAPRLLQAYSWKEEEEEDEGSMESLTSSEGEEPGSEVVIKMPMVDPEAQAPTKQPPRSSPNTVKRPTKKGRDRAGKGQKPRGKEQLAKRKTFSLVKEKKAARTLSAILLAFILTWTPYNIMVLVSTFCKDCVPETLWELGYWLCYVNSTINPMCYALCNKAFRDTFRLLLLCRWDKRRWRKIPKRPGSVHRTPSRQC
CHO-K1 Ca ag = counter-screen for M1 agonists: effect in parental CHO-K1 cells. AID 602248, 2012. activation, % at 3 µM. hit rate 0.48% among 360,000. Fluo-8 calcium fluorescence; scaled to maximal ATP response, vehicle zero; in the data active = activation above about 15%;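 also: untransfected CHO-K1 host cells lacking M1 receptor as counterscreen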
CHO-K1 Ca antag = M1 antagonist counterscreen hit in parental CHO-K1 cells | AID 602250 | ATP-induced calcium, Fluo-8 fluorescence | hit rate 0.6% among 360,000 | inhibition, % at 3 µM;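 active = inhibition above a per-plate cutoff, the plate's mean sample inhibition plus 3 SD, cut at about 24% in these data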;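 also: 0% = DMSO plus EC80 ATP and 100% = DMSO alone without ATP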
CHRM1 PAM = human M1 muscarinic receptor positive allosteric modulators, primary screen, CHO-K1 cells, Fluo-8 calcium fluorescence, 1536-well; Muscarinic acetylcholine receptor M1 (Homo sapiens), P11229; CHO-K1 hM1, ACh EC20; 0% = ACh EC20, 100% = maximal ACh; activation, % at 3 µM; hit rate 0.088% among 360,000; AID 588819, 2011; in the data active = activation above about 19%, passing the limit was not always enough
M1 PAM parental = nonselective calcium activators in parental CHO-K1 cells, primary screen, counter-screen for M1 PAM project, cell-based, Fluo-8 calcium fluorescence, full deck, 1536-well; ATP EC20; 0% at ATP EC20, 100% at ATP max; activation, % at 3 µM; hit rate 0.02% among 360,000;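 active = activation above the run cutoff, the mean activation of all test compounds plus 3 SD, cut at about 40% in these data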;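 also: peak over basal fluorescence ratio in a 140 s read after ATP addition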
M1 ag = human M1 muscarinic receptor agonists, primary screen, Fluo-8 calcium fluorescence, CHO-K1 cells, HTS; CHO-K1 hM1, agonist mode; 0% DMSO, 100% acetylcholine EC100; hit rate 0.33% among 360,000; Muscarinic acetylcholine receptor M1 (Homo sapiens), P11229; activation, % at 3 µM; AID 588814, 2011;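 active = activation above the run's mean compound activation plus 3 SD, cut at about 16% in these data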;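 also: peak over basal fluorescence ratio within a 140 s kinetic read after compound addition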
An asterisk follows results filed as active.

SMILES	CHRM1 antagonist	CHO-K1 Ca ag	CHO-K1 Ca antag	CHRM1 PAM	M1 PAM parental	M1 ag
O=C(COC(=O)c1ccco1)NC1CCCC1	7	0	3	-4	-26	-1
O=C(NNC(=O)C1CC(=O)N(c2ccc3c(c2)OCCO3)C1)c1ccc(F)cc1 (stereo not given)	-4	0	27*	11	-36	4
Nc1ccc(-c2cnc(N)c(C(=O)c3cccnc3)n2)cn1	-4	0	-8	6	-15	-10
N#Cc1ccccc1OCCCN1CCC(Cc2ccccc2)CC1	35*	2	5	-28	0	-7
Cc1ccc(-c2c(C(=O)N/N=C/c3ccsc3)nnn2-c2nonc2N)cc1	-1	17*	-4	1	2	41*
CCCNC(C)(C)COC(=O)c1ccccc1	-24	0	9	9	-11	-9
Cc1cc(C)n(-c2nc(NC(C)(C)C)nc(NC(C)(C)C)n2)n1	12	0	22	-7	-10	-4
CN(Cc1ccccc1)C(=O)CCC1CCN(S(C)(=O)=O)CC1	-27	0	-8	16	10	0
COc1ccc(CCN(C)C(=O)Cc2ccc(-c3ccccc3)cc2)cc1OC	10	12	24*	-6	-26	2
O=C(NCc1ccccc1)C(c1ccc(F)cc1)N(Cc1cccs1)C(=O)c1cnccn1 (stereo not given)	11	5	-1	-6	23	2
O=C1CC(O)(C(F)(F)F)Oc2c1ccc1ccccc21 (stereo not given)	3	28*	-1	-6	3	6
CCN(CC)c1ccc(C=C2SC(=S)NC2=O)cc1	83*	15	21	-36	-6	111*
Cn1c(=O)cc2c3c(c(N4CCCCC4)ccc31)C(=O)c1ccccc1-2	4	0	9	5	-9	0
CCCS(=O)(=O)NC(=O)C1(C)CCN(C(=O)c2ccco2)C1 (stereo not given)	-6	1	-11	5	16	-4
C[C@@H](C(=O)N1CCN(Cc2ccc3c(c2)OCO3)CC1)n1nnc2ccccc2c1=O	0	1	0	0	5	-2
Cc1ccc(CC(=O)N(C)CC(=O)Nc2ccc(N3CCOCC3)cc2)cc1C	4	0	25*	-1	-26	-2
CCCCCC[n+]1ccccc1/C=C/c1ccc(N(C)C)cc1	74*	36*	51*	-33	-7	30*
Cn1cnnc1SCC(=O)N/N=C/c1ccc(OCC(N)=O)cc1	-6	0	-4	5	9	-1
Cc1cc(Br)ccc1NC(=O)CN(C)C(=O)Cn1c(=O)cnc2ccccc21	29*	0	1	-17	-21	-6
Cc1ncc(CO)c(CNc2ccc(Oc3ccccc3)cc2)c1O	10	5	7	-6	12	0
COc1ccc(NC(=O)C2CC(=O)N(CCc3ccc(F)cc3)C2)c(OC)c1 (stereo not given)	19	2	-4	-9	-25	0
CNC(=O)/C(C#N)=C\c1cc(C)n(-c2ccc(N3CCOCC3)cc2)c1C	5	3	31*	-14	-15	-4
Cc1cnc(C(=O)OCC(=O)Nc2cccc(S(=O)(=O)N3CCOCC3)c2)cn1	-13	0	-11	7	21	-1
Fc1ccc(NC(=S)NC2CCN(Cc3ccccc3)CC2)cc1	7	5	-6	-9	3	-7
O=C1c2ccccc2C(=O)N1CC#CCN1CCN(C(c2ccccc2)c2ccccc2)CC1	-2	-1	-13	-9	13	-6
SMILES	CHRM1 antagonist	CHO-K1 Ca ag	CHO-K1 Ca antag	CHRM1 PAM	M1 PAM parental	M1 ag
C[C@H](CO)N1C[C@H](C)[C@@H](CN(C)S(=O)(=O)c2cccs2)Oc2ccc(NC(=O)Cn3cnnn3)cc2C1=O	26*	0	-9	-22	14	-10
S=C1NC[C@H](Cc2ccccc2)N1CC1CCN(CCCC2CCCC2)CC1	38*	2	-9	-27	8	-11
COc1cc(CN2CCC(C(=O)N3CCN(c4ccccc4F)CC3)CC2)cc(OC)c1O	6	0	33*	8	-5	-5
O=C(c1ccc([N+](=O)[O-])o1)N1CCN(c2nc3c(F)cc(F)cc3s2)CC1	5	2	24*	-6	-10	-4
CCCNC(=O)c1ccc(Cn2cc(-c3ccc(OC)cc3)nc2C(C)N)cc1 (stereo not given)	2	0	-12	19	14	7
CCc1[nH]nc(C(=O)NC2CCCN(Cc3ccccc3F)C2)c1C (stereo not given)	40*	0	-1	-14	-9	-5
NCCOc1ccc(C23CC4CC(CC(C4)C2)C3)cc1	-2	17*	-6	17	25	12
Cc1cc(OCC(=O)Nc2ccc(S(=O)(=O)N3CCN(C)CC3)cc2)ccc1Br	14	18*	5	-11	-2	1
CCCCCCCN1C(N(C)C)=NC[C@@H]1Cc1ccccc1	29	2	-7	-27	7	-12
Cc1cccc[n+]1CC(=O)c1ccc2c(c1)OCCO2	28*	0	6	-27	1	-11
Cc1cccc(-n2c(C)cc(/C=N/n3cnnc3)c2C)c1	70*	1	-11	-21	16	-3
O=C(CCCc1nc2ccccc2s1)NNC(=O)CCN1CCN(Cc2ccccc2)CC1	13	0	-8	-8	3	17*
CCCOc1ccc(Cn2cnc3ccccc32)cc1	1	3	25*	0	4	-3
CC(=O)c1c(C(=O)O)[nH]c(C(=O)O)c1C	-7	12	9	12	12	-7
CC1c2cc3c(cc2CCN1CC(=O)Nc1ccccc1)OCCCO3 (stereo not given)	33*	10	3	-32	5	-7
OC1(c2cccs2)CN(c2ccccc2)C2=[N+]1CCCC2 (stereo not given)	-7	0	-13	7	12	-5
COc1cccc(C2SCC(=O)N2c2ccc(C)cc2)c1OC (stereo not given)	58*	0	-8	-27	16	-11
c1ccc2c(c1)[nH]c1ccncc12	-3	1	-12	1	16	18*
COc1ccc(NC(=O)COC(=O)c2c3c(nc4ccccc24)CCCC3)cc1Cl	22*	3	11	-10	9	-4
